Laboratory results: PubChem BioAssay (EPA / NIEHS)
The source made the active and inactive calls. The calls were made as follows: active = hit-call score of the fitted dose curve at least 0.9, where 1 is the maximum; inactive = score below 0.9.

What follows are compounds tested against Estrogen receptor (Homo sapiens) (UniProt P03372) (assay: CCTE_Deisenroth_AIME_384WELL_LUC_Shift: CCTE's 384-well Estrogen Receptor Transactivation Assay with AIME metabolic competence data shift (ERTA luciferase; difference in metabolism positive and negative), Deisenroth Lab (AID 2284041);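 also: shift is response with S9 minus without S9 so positive means metabolism raised ER signal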).
Sequence of Estrogen receptor (Homo sapiens) (P03372 whole entry, looked up): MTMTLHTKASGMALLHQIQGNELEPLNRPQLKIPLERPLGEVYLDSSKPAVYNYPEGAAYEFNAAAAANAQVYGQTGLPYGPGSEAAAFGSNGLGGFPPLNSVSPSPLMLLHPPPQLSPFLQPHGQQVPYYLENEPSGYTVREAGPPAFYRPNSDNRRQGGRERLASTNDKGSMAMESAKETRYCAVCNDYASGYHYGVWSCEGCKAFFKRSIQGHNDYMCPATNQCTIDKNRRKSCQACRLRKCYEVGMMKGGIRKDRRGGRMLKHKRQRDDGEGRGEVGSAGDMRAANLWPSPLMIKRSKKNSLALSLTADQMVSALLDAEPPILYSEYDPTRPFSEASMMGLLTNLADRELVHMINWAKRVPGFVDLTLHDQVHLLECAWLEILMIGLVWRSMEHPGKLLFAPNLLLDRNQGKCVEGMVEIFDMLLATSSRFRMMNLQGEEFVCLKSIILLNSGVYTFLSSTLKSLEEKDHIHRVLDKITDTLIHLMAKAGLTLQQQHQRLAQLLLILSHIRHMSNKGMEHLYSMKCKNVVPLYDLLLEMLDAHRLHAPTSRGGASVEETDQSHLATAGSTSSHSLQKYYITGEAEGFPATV
Experimental: CCTE_Deisenroth_AIME_384WELL (AIME metabolism assay) is a cell-based, single-readout assay that uses VM7Luc4E2, a human mammary gland/breast cell line, with measurements taken at 24 hour after chemical dosing in a 384-well plate.CCTE_Deisenroth_AIME_384WELL_LUC_Shift is one of two analysis components calculated from the CCTE_Deisenroth_AIME_384WELL assay. […] AIME is optimized to impart phase I hepatic metabolism using phenobarbital/beta-naphthoflavone induced hepatic S9 from male Sprague Dawley rats. Parent chemicals are incubated for 2 hours in the AIME assay prior to transfer to the VM7Luc ERTA assay plate. […] The metabolic curve shift response is defined as the pairwise difference between the positive (AEID 2488) and negative (AEID 2490) normalized response values at each concentration for a given chemical across replicate experiments. The pairwise differences form the basis for a concentration-response curve. Standard curve fit analysis identfiied chemicals where the calculated shift was greater than the shift-derived baseline cutoff. A positive hit designation in this endpoint indicates a significant shift trend in the positive direction for bioactivation.
The AIME procedure consists of a preparative "pre-stamping" step using a barium chloride/poly-L-lysine (PLL) solution followed by "stamping" the lid in alginate-hepatic S9 (metabolism positive) or alginate-water (metabolism negative) to form microspheres. Once stamping is completed, the AIME lids are placed in duplicate microplates (metabolism positive or negative) containing chemical solutions and incubated for two hours to facilitate metabolic reactions. The conditioned medium, containing parent chemical or metabolites, is then transferred to the cell-based VM7Luc Estrogen Receptor Transactivation Assay (ERTA) for 24 hours. A typical experimental design tests a 10-point concentration series (0.002 - 200 uM) for 8 compounds (96-well format)1 or 32 compounds (384-well format)2 in single technical replicate. AIME assay controls include trans-stilbene (bioactivated control) and ethylparaben (bioinactivated control). ERTA assay plate controls include 17-beta estradiol (positive control) and DMSO (solvent control). Experiments typically comprise a minimum of four experimental replicates (n=4).

**Q.** `O=C(O)CC(O)(CC(=O)O)C(=O)O` was tested. Which outcome did it give?
**A.** inactive

**Q.** With `O=C(O)c1[nH]n(-c2ccc(S(=O)(=O)O)cc2)c(=O)c1N=Nc1ccc(S(=O)(=O)O)cc1` as the compound, how does the outcome read?
**A.** inactive

**Q.** Which outcome does the source give for `Cc1ccc(C(C)(C)C)c(O)c1` here?
**A.** inactive

**Q.** `O=C1CCCCC1` was tested. Which outcome did it give?
**A.** inactive

**Q.** Which outcome does the source give for `c1ccc2occc2c1` here?
**A.** inactive

**Q.** How did the outcome turn out when `CCCCCCC(CCCCCCCCCCC(=O)OCC(COC(C)=O)OC(C)=O)OC(C)=O` (centres undefined) was run?
**A.** inactive

**Q.** How did the AC50 turn out when `O=C(O)CN(CC(=O)O)CC(=O)O` was run?
**A.** 233 µM (active)

**Q.** How did the outcome turn out when `COC(=O)CCC(=O)OC` was run?
**A.** inactive

**Q.** For `CCCCCCCC(=O)OC`, which outcome is on record?
**A.** inactive

**Q.** How did the outcome turn out when `CC(C)c1cccc(C(C)C)c1` was run?
**A.** inactive

**Q.** With `O=[Si]=O` as the compound, how does the outcome read?
**A.** inactive

**Q.** `Nc1nc(=S)c2[nH]cnc2[nH]1` was tested. Which outcome did it give?
**A.** inactive

**Q.** With `CC1=C(C)S(=O)(=O)CCS1(=O)=O` as the compound, how does the outcome read?
**A.** inactive

**Q.** `NC1CCCCC1` was tested. Which outcome did it give?
**A.** inactive

**Q.** Which outcome does the source give for `CC(C)OC(=O)C(C)(C)Oc1ccc(C(=O)c2ccc(Cl)cc2)cc1` here?
**A.** inactive

**Q.** Which outcome does the source give for `CN(C)CCCN(C)CCCN(C)C` here?
**A.** inactive

**Q.** Which outcome does the source give for `CSc1ccc(Oc2ccc(S(N)(=O)=O)cc2CN(C)C)cc1C` here?
**A.** inactive

**Q.** How did the outcome turn out when `CC1(C)C(=O)NC(=O)N1CO` was run?
**A.** inactive

**Q.** `CCCCCCCCCCCCCCCCO` was tested. Which outcome did it give?
**A.** inactive
